In PubChem BioAssay (EPA / NIEHS):
Several values for one entry are separate records, joined by “and”; a condition that tells them apart may be missing. Equal entries are not always repeated. Inconclusive results are not listed. Activity calls are given as the source filed them. The calls were made as follows, unless noted: active = hit-call score of the fitted dose curve at least 0.9, where 1 is the maximum; inconclusive = response in the unintended direction; inactive = score below 0.9.

Tests used:
[1] = molecular target: Cellular tumor antigen p53 (Homo sapiens) (UniProt P04637); assay: TOX21_p53_BLA_p2_ratio: Tox21 HCT-116 p53 Agonism Beta-lactamase Assay, Ratio, Phase 2 (AID 2283592)
Sequence of Cellular tumor antigen p53 (Homo sapiens) (P04637 whole entry, looked up): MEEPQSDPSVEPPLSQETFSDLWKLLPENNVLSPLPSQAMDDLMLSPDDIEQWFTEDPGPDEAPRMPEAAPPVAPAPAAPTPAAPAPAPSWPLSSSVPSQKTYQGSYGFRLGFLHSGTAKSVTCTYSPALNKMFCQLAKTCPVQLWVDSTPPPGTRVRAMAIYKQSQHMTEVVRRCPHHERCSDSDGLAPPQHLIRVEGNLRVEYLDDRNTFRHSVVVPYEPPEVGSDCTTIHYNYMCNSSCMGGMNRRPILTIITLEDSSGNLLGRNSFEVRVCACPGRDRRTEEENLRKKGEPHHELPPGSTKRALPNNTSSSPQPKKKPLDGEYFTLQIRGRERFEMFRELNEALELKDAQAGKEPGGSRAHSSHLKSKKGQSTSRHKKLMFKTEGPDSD
Outline: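 Ratio endpoint: beta-lactamase cleavage of CCF4-AM, blue (460 nm) over green (530 nm). HCT116 reporter line; 16 h treatment, 37C; substrate 2 h RT.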

[2] = TOX21_p53_BLA_p3_viability: Viability Assessment in the Tox21 HCT-116 p53 Agonism Beta-lactamase Assay, Phase 3 (AID 2283593);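 also: cells exposed to compound for 16 h before reading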
Outline: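 HCT-116 cells (4000/well) rested 5 h at 37C, then got DMSO compounds by pin tool (217-fold dilution) for 16 h at 37C, 5% CO2. After the bla read, CellTiter-Glo was added and luminescence read at 30 min, room temperature.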

[3] = molecular target: Cellular tumor antigen p53 (Homo sapiens) (UniProt P04637); assay: TOX21_p53_BLA_p3_ratio: Tox21 HCT-116 p53 Agonism Beta-lactamase Assay, Ratio, Phase 3 (AID 2283596)
Outline: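 Cells were seeded at 4000/well, rested 5 h at 37C, then dosed with DMSO compound solutions (217-fold dilution) for 16 h. CCF4-AM substrate was loaded for 2 h at room temperature, and the 460/530 nm emission ratio was fitted for gain of signal versus DMSO.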

[4] = TOX21_p53_BLA_p4_viability: Viability Assessment in the Tox21 HCT-116 p53 Agonism Beta-lactamase Assay, Phase 4 (AID 2283597);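 also: hits lower the luminescence signal meaning cytotoxicity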
Outline: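 Cytotoxicity was inferred from loss of CellTiter-Glo luminescence. HCT116 cells had been dosed with compounds after 5 h plating, incubated 16 h at 37C and 5% CO2, and exposed to the CCF4-AM substrate for 2 h.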

[5] = molecular target: Cellular tumor antigen p53 (Homo sapiens) (UniProt P04637); assay: TOX21_p53_BLA_p5_ratio: Tox21 HCT-116 p53 Agonism Beta-lactamase Assay, Ratio, Phase 5 (AID 2283599)
Outline: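 HCT-116 cells carrying a p53-inducible beta-lactamase reporter were seeded at 4000 cells/well and dosed after 5 h with compound in DMSO (217-fold dilution). After 16 h at 37C, CCF4-AM substrate was added for 2 h, and the 460/530 nm emission ratio was scored as gain-of-signal versus DMSO.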

[6] = TOX21_p53_BLA_p5_viability: Viability Assessment in the Tox21 HCT-116 p53 Agonism Beta-lactamase Assay, Phase 5 (AID 2283600)
Outline: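 Luciferase-coupled ATP quantitation of cells treated for 16 h (37C, 5% CO2) with test chemicals delivered in DMSO via a 217-fold dilution; 4000 cells/well; reagent incubated 30 min at room temperature before luminescence reading.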

[7] = molecular target: Cellular tumor antigen p53 (Homo sapiens) (UniProt P04637); assay: TOX21_p53_BLA_p4_ratio: Tox21 HCT-116 p53 Agonism Beta-lactamase Assay, Ratio, Phase 4 (AID 2283601)
Outline: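 HCT116 cells carrying an inducible beta-lactamase reporter were plated at 4000 cells/well, rested 5 h, then exposed to compounds in DMSO (217-fold dilution) for 16 h at 37C. CCF4-AM substrate was loaded 2 h at room temperature; 460/530 nm emission ratio scored gain-of-signal versus DMSO.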

[8] = TOX21_p53_BLA_p2_viability: Viability Assessment in the Tox21 HCT-116 p53 Agonism Beta-lactamase Assay, Phase 2 (AID 2283591);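 also: compound exposure lasted 16 h at 37 °C; actives lower the ATP signal meaning cytotoxicity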
Outline: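 HCT-116 p53-bla cells (4000/well) rested 5 h at 37C, then received compounds in DMSO (217-fold dilution) for 16 h at 37C, 5% CO2. After the CCF4 read, CellTiter-Glo was added; ATP luminescence was read after 30 min at room temperature.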

[9] = UKN5_HCS_SBAD2_cell_viability: Viability Assessment in the University of Konstanz (UKN) Leist Lab Neurite Outgrowth Assay in human iPSC-derived immature Dorsal Root Ganglia Neurons (UKN5) (AID 2284056; active = hit-call score of the fitted dose curve at least 0.9, where 1 is the maximum; inactive = score below 0.9)
Outline: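 iPSC-derived immature peripheral neurons (SBAD2) seeded on Matrigel with CHIR99021, SU5402 and DAPT, dosed 1 h later for 24 h. Viability from Hoechst H-33342 and calcein-AM live staining, high-content imaging; bidirectional fit versus DMSO.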

[10] = UKN5_HCS_SBAD2_neurite_outgrowth: University of Konstanz (UKN) Leist Lab Neurite Outgrowth Assay in human iPSC-derived immature Dorsal Root Ganglia Neurons (UKN5) (AID 2284070; active = hit-call score of the fitted dose curve at least 0.9, where 1 is the maximum; inactive = score below 0.9); conditions: actives raise or lower the signal
Outline: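 Thaw, seed on Matrigel (100.000 cells/cm2), dose 1 h later; at 23 h live-stain with H-33342 and calcein-AM for 60 min; image at 24 h. Neurite area fitted bidirectionally vs DMSO.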

[11] = UKN2_HCS_IMR90_neural_migration: University of Konstanz (UKN) Leist Lab Neural Crest Cell Migration Assay in human induced IMR90 Pluripotent Stem Cells (UKN2) (AID 2284204; active = hit-call score of the fitted dose curve at least 0.9, where 1 is the maximum; inactive = score below 0.9); conditions: actives raise or lower the signal
Outline: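 Using a 96-well stopper format with PLO/laminin/fibronectin coating, neural crest cells from iPSC migrate in cytokine-supplemented N2-S medium; after 24 h, chemicals are applied for a further 24 h, then cells are imaged after dye staining.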

[12] = UKN4_HCS_LUHMES_neurite_outgrowth: University of Konstanz (UKN) Leist Lab Neurite Outgrowth Assay in human LUHMES cells (UKN4) (AID 2284206; active = hit-call score of the fitted dose curve at least 0.9, where 1 is the maximum; inactive = score below 0.9); conditions: actives raise or lower the signal
Outline: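 Human LUHMES cells were differentiated for two days, replated and treated with chemicals for 24 h. Neurite outgrowth was quantified as calcein-stained neurite area by HCS imaging, fitted bidirectionally relative to DMSO.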

[13] = UKN4_HCS_LUHMES_cell_viability: Viability Assessment in the University of Konstanz (UKN) Leist Lab Neurite Outgrowth Assay in human LUHMES cells (UKN4) (AID 2284232; active = hit-call score of the fitted dose curve at least 0.9, where 1 is the maximum; inactive = score below 0.9)
Outline: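 Cells switched to differentiation medium at day 0, replated on day 2 in medium lacking cAMP and GDNF, and compound-treated once attached. Live staining began 23.5 h later, imaging followed at 24 h.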

[14] = UKN2_HCS_IMR90_cell_viability: Viability Assessment in the University of Konstanz (UKN) Leist Lab Neural Crest Cell Migration Assay in human induced IMR90 Pluripotent Stem Cells (UKN2) (AID 2284233; active = hit-call score of the fitted dose curve at least 0.9, where 1 is the maximum; inactive = score below 0.9;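 also: viability of neural crest cells differentiated from IMR90 iPSC measured by calcein-AM fluorescence imaging; cells exposed to compound for 24 h after a 24 h migration phase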)
Outline: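 cMINC format, iPSC-derived neural crest (IMR90); 24 h migration (EGF/FGF, N2-S), then 24 h toxicant. Calcein-AM/H-33342 stain 30 min; fluorescence intensity by HCS; DMSO-normalised, bidirectional fitting.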

Measured: AC50

CCC1(CC)C(=O)NC(=O)N(C)C1=O
inactive: [1] | [2] | [3] | [4] | [5]

N[C@@H](Cc1ccc(N(CCCl)CCCl)cc1)C(=O)O
active: [1] 26.6 µM and 25.6 µM | [3] 20.2 µM and 24.6 µM | [5] 32.6 µM and 29.2 µM | [7] 22.7 µM and 30.4 µM
inactive: [2] | [4] | [6]

CNC(=O)Oc1ccccc1C(C)C
inactive: [8] | [7]

CC(C)NCC(O)c1ccccc1Cl (centres undefined)
inactive: [1] | [2] | [3]

c1cncc([C@@H]2CCCCN2)c1
inactive: [1] | [2]

CN1CC[C@]23c4c5ccc(O)c4O[C@H]2[C@@H](O)C=C[C@H]3[C@H]1C5
inactive: [8] | [6] | [9] | [10] | [11] | [12] | [13] | [14]

[O]=[Cd]
inactive: [1] | [2] | [3] | [4] | [5] | [7]

C=C(C)CCl
inactive: [1] | [2] | [3] | [5] | [6]

CN(C)[C@H](Cc1ccccc1)c1ccccc1
active: [2] 37.9 µM
inactive: [1] | [3] | [5] | [6]

CCCC1CCCCN1 (centres undefined)
inactive: [1] | [2] | [3] | [4] | [5] | [7]
